Consider 13 molecules from PubChem BioAssay.

One test has as its target Albumin (Bos taurus) (UniProt P02769). The test can be described thus: compounds binding labelled BSA control protein – biochemical, small-molecule microarray, Alexa647 label, 635/667 nm fluorescence, artefact control for SMM control protein annotation, profiling panel (AID 1118).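 Note: score merges 667 nm emission intensity and signal-to-noise per printed compound spot.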 Particulars: BSA-A647 binding, fluorescence 635 nm, higher = more signal.
The nature of test [1]: probe aXIP binding to arrayed compounds – biochemical, NeuroSMM set, 635/667 nm fluorescence, primary screen (AID 1119).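 Note: probe is the protein aXip251-270 applied at 1 µg/mL to compound-printed slides; binding of probe to printed compounds measured as 667 nm fluorescence plus signal to noise.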 Particulars: small-molecule microarray, higher = more signal, called active from +8 up or from −8 down.
Test [2] is described as follows: probe aNOTCH3 binding on compound microarray – biochemical, small-molecule microarray, 635/667 nm fluorescence, primary screen (AID 1120).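 Note: probe is a biotin-tagged antibody raised against NOTCH3 rather than NOTCH3 protein; score merges spot fluorescence near 667 nm with spot signal to noise.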 Particulars: higher = more signal.
Test [3] can be described thus: probe aNOTCH2 binding on compound microarray – biochemical, small-molecule microarray, 635/667 nm fluorescence, primary screen (AID 1121).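 Note: score merges feature fluorescence read at 667 nm with its signal to noise.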 The following applies: higher = more signal.
For test [4], the target named is Carbonic anhydrase 2 (Homo sapiens) (UniProt P00918). Kind of test: compounds binding carbonic anhydrase 2 – biochemical, small-molecule microarray, Alexa647-labelled CAII, profiling panel (AID 1122). The following applies: CAII-A647 binding fluorescence, higher = more signal.
A short description of test [5]: COS7 lysate on small-molecule microarray, probe aHis, 635 nm (AID 1123).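 Note: z-score combines 667nm fluorescence intensity with signal-to-noise per printed compound spot.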 The following applies: COS7 cell lysate, fluorescence, higher = more signal.
Test [6] is described as follows: probe aLAP1 signal on lysate-treated microarray – cell lysate, small-molecule microarray, COS7 lysate, primary screen (AID 1124).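 Note: lysate comes from COS7 cells expressing LAP1 and is applied at 0.3 µg/mL; score merges spot fluorescence near 667 nm with signal-to-noise over triplicate slides.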 The following applies: probe aLAP1, fluorescence, higher = more signal.
The next test relates to Sam68 (KHDRBS1). The test can be described thus: compounds binding KHDRBS1 protein – biochemical, small-molecule microarray, 635 nm fluorescence, primary screen (AID 1125).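 Note: score merges 667 nm channel intensity with signal to noise over triplicate slides.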 The following applies: higher = more signal.
In test [7] the test system is Chordin-like protein 2 (CHRDL2). The test can be described thus: compounds binding chordin-like 2 – biochemical, small-molecule microarray, 635 nm fluorescence, primary screen (AID 1126).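 Note: printed compound slides probed with Chrdl2 protein at 4 µg/mL for 1 h at 4 C; score merges 667 nm emission intensity with signal to noise over three replicate slides.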 Particulars: fluorescence 635 nm, higher = more signal.
In test [8] the target is Concanavalin-A (Canavalia ensiformis) (UniProt P02866). The test can be described thus: compounds binding concanavalin A lectin – biochemical, small-molecule microarray, Alexa647 label, 635 nm, artefact control for SMM control protein annotation, primary screen (AID 1127).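 Note: z combines 667 nm emission intensity with signal-to-noise across three replicate slides.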 Particulars: ConA-A647 binding fluorescence, higher = more signal.
Sequence of Concanavalin-A (Canavalia ensiformis) (P02866 whole entry, looked up): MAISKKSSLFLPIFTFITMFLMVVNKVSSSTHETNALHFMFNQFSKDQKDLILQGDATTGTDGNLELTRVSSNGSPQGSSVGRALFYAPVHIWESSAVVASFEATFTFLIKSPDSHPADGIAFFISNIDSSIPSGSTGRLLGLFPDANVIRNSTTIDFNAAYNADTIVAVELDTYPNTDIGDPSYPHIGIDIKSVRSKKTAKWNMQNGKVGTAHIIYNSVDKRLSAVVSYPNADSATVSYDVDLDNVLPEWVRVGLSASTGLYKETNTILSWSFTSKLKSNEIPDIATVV

Calls of active or inactive are those of the source.

Sequence of Albumin (Bos taurus) (P02769 whole entry, looked up): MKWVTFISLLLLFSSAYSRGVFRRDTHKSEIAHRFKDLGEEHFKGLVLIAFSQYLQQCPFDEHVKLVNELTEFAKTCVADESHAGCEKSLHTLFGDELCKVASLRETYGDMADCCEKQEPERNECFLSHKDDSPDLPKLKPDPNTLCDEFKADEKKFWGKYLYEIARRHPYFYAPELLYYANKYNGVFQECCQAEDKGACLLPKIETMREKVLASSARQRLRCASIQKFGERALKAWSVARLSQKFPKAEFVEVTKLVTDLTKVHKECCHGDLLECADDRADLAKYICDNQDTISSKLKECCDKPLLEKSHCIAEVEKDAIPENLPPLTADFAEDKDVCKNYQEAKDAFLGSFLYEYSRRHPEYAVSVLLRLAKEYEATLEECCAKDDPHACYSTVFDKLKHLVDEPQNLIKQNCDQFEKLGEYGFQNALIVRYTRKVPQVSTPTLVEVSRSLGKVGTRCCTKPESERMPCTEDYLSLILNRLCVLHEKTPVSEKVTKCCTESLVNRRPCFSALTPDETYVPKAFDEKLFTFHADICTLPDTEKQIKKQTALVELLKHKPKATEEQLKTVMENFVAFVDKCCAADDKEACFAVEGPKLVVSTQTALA

On to `COCCCNC(=O)[C@]1(CCC(=O)OC(C)(C)C)N=C(c2ccc(OCCCO)cc2)O[C@@H]1c1ccccc1N=[N+]=[N-]`, for which the composite z-score in the test with Albumin (Bos taurus) was 0.913; in test [2], 0.534; in [3], -0.092; in test [4] it was 0.725; in [5] it was 3.09; in test [6], 0.0106. Also, the composite z-score was 1.31 with Sam68 (KHDRBS1), -0.18 in [7] and 1.17 in [8]. In test [1], the composite Z-score is 0.201 (inactive).

Consider `CN(C)CCCNC(=O)[C@@H]1c2ccccc2C(=O)N(Cc2cc(F)cc(C(F)(F)F)c2)[C@H]1c1ccc(CO)cc1`, for which the composite z-score with Albumin (Bos taurus) is 0.277; in test [2], -0.0976; in [3], -0.114; in test [4], 0.783; in [5] it was 0.969; in test [6], 0.578. For the same molecule, the composite z-score in the test on Sam68 (KHDRBS1) worked out at 0.946; in test [7] it was 1.08; in [8], 0.21. Besides, in test [1], the composite Z-score was 0.451 (inactive).

In the case of `CC(CCN1CCc2nc(-c3ccccc3)c(-c3ccccc3)cc2C1)=NO[C@@H](C)c1cn([C@H](CO)Cc2ccccc2)nn1`, the composite z-score is 0.908 with Albumin (Bos taurus); 0.0242 in test [2]; -0.117 in test [3]; 0.526 in test [4]; -0.478 in test [5]; -0.208 in test [6]. In addition, the composite z-score is -0.163 with Sam68 (KHDRBS1), 0.0808 in [7] and -0.602 in test [8]. The composite Z-score in test [1] was 0.715 (inactive).

For the molecule `[N-]=[N+]=NCc1ccccc1C[C@]1(C(=O)NCc2ccccc2)N=C(c2ccc(OCCCO)cc2)O[C@H]1c1ccccc1N=[N+]=[N-]`, the composite z-score with Albumin (Bos taurus) was 0.841; in test [2], 0.531; in test [3], -0.098; in [4] it was 0.476; in [5], 1.91; in test [6] it was 0.317. Moreover, the composite z-score is 1.09 in the test with Sam68 (KHDRBS1), -0.38 in test [7] and 0.822 in [8]. Further, the composite Z-score in test [1] is 0.187 (inactive).

Regarding `CS(=O)(=O)CCOC(=O)C1=CC(CCCO)=CC(c2cccs2)N(Cc2cccc(OC(F)(F)F)c2)C=C1C(=O)OCCS(C)(=O)=O` (stereo not given), the composite z-score in the test with Albumin (Bos taurus) is 1.03; in test [2] it was 0.106; in [3] it was -0.0358; in test [4], 0.809; in test [5] it was 1.1; in test [6] it was 0.678. Further, the composite z-score in the test with Sam68 (KHDRBS1) was 1.18; in test [7] it was -0.607; in test [8], 1.16. Moreover, in test [1], the composite Z-score is 0.0987 (inactive).

In the case of `COc1ccc(O[C@H]2C=C[C@@H](c3ccccc3)O[C@@H]2COC(=O)CCC(C)=NOCC[C@@H]2C=C[C@H](OC(C)=O)[C@@H](COC(C)=O)O2)cc1`, the composite z-score is -0.598 in the test with Albumin (Bos taurus); 0.297 in [2]; -0.0028 in test [3]; 0.654 in test [4]; 0.938 in test [5]; 0.203 in test [6]. In addition, the composite z-score with Sam68 (KHDRBS1) was -0.23; in [7], -0.0022; in [8], -0.997. Moreover, in test [1], the composite Z-score was 0.806 (inactive).

Consider `C=CCNC(=O)[C@H]1[C@@H]2C(=O)O[C@@H](c3ccccc3)[C@@H](c3ccccc3)N2[C@@H](c2ccc(O)cc2)[C@]12C(=O)N(C(=O)OCCOC)c1ccc(C#CC3=CCCCC3)cc12`, for which the composite z-score worked out at 0.633 with Albumin (Bos taurus); 1.27 in [2]; 0.396 in [3]; 0.296 in test [4]; 2.23 in test [5]; 1.78 in [6]. Besides, the composite z-score with Sam68 (KHDRBS1) was 1.3; in test [7] it was 0.966; in test [8], 1.09. In addition, the composite Z-score in test [1] was 0.62 (inactive).

`COc1ccc([Si](C)(C)[C@@H]2[C@@H](CC(=O)N3CCC[C@H]3CO)O[C@]3(C(=O)N(Cc4cccc(N5CCC5=O)c4)c4ccccc43)[C@H]2C)cc1`: the composite z-score with Albumin (Bos taurus) is 0.263; in test [2] it was 0.239; in [3], -0.0288; in [4], 0.14; in [5] it was 2.25; in test [6], 0.317. Moreover, the composite z-score in the test on Sam68 (KHDRBS1) is 1.31; in test [7], 0.453; in test [8], 0.811. Moreover, in test [1], the composite Z-score is 0.188 (inactive).

As to `O=C1c2ccccc2[C@@]2(Cc3ccccc3N(C3CC3)C2=O)[C@H](c2ccc(CO)cc2)N1Cc1ccccc1C(F)(F)F`, the composite z-score is -0.259 with Albumin (Bos taurus); 0.062 in test [2]; -0.0248 in test [3]; 0.82 in test [4]; -0.0061 in test [5]; 0.439 in test [6]. Moreover, the composite z-score in the test with Sam68 (KHDRBS1) is 0.219; in test [7], -0.338; in [8], -0.657. Besides, the composite Z-score in test [1] is -0.174 (inactive).

On to `CC(=O)OC[C@H]1O[C@H](C#CCCCc2ccccc2)C=C[C@@H]1OC(C)=O`, for which the composite z-score was 0.495 with Albumin (Bos taurus); -0.0647 in test [2]; -0.0772 in test [3]; -0.155 in [4]; 0.622 in [5]; 0.46 in test [6]. Besides, the composite z-score in the test on Sam68 (KHDRBS1) was 0.459; in test [7], 0.192; in [8], -0.077. Also, the composite Z-score in [1] was 0.0117 (inactive).

As for `COCCOC(=O)N1C(=O)[C@@]2(c3cc(C#CCNC(N)=O)ccc31)[C@H](c1ccccc1OCCO)N1[C@H](c3ccccc3)[C@H](c3ccccc3)OC(=O)[C@H]1[C@@H]2C(=O)N1CCN(c2ncccn2)CC1`, the composite z-score in the test with Albumin (Bos taurus) is 0.583; in test [2] it was 0.169; in [3], -0.0028; in [4], 0.537; in test [5], 1.92; in [6], 0.579. Besides, the values for the composite z-score (with Sam68 (KHDRBS1); in [7]; in test [8]) were 1.32, -0.119 and 1.06, respectively. Besides, the composite Z-score in test [1] was 0.339 (inactive).

As to `COc1ccccc1CN1C(=O)c2ccccc2[C@@]2(Cc3ccccc3N(C(C)C)C2=O)[C@@H]1c1ccc(CO)cc1`, the composite z-score with Albumin (Bos taurus) was 0.282; in [2], -0.0581; in test [3], -0.117; in test [4], -0.0384; in test [5], 0.209; in [6], 0.21. Further, the composite z-score with Sam68 (KHDRBS1) was -0.067; in test [7], -0.381; in test [8], 0.262. Besides, the composite Z-score in [1] was 0.0371 (inactive).

Turning to `C[C@H](c1ccccc1)N1C(=O)[C@H]2[C@@H]3C(=CC[C@H]2C1=O)C(=O)[C@H]1O[C@H]1[C@H]3O`, the composite z-score with Albumin (Bos taurus) was 0.166; in test [2] it was -0.111; in test [3] it was -0.147; in [4] it was -0.182; in test [5], -0.51; in test [6] it was 0.172. The results for the composite z-score (in the test with Sam68 (KHDRBS1); in test [7]; in [8]) were -0.136, 1.02 and 0.471, respectively. Also, in test [1], the composite Z-score was -0.0238 (inactive).
